Screening data deposited in PubChem BioAssay by several laboratories.
Hits are enriched below; roughly 3.9% of the tested compounds scored in any of these assays.
WT yeast gro inh: growth inhibition of WT strain, primary screen, mitochondrial fusion inhibitor project, WT and mutant strains, chemical genetic; hit rate 2.1% among 190,000; inhibition, % at 10 µM; mitochondrial fusion phenotypic screen; in the data active = inhibition above about 58%; tested in S. cerevisiae
Platelet DG rel: inhibitors of platelet dense granule secretion, primary screen, cell-based, MLPCN, human platelets; human platelet-rich plasma, SFLLRN dense granule ATP release, luminescence; inhibition, %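 (compounds screened at 7.5 µM in platelet-rich plasma)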; hit rate 0.22% among 300,000; AID 1663, 2009;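 active = mean replicate score, as percent of positive control, at or above 50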
Rtt109 HAT inh: inhibitors of C. albicans Rtt109/Vps75 HAT, primary screen, biochemical, ThioGlo CoA-SH fluorescence, plate reader; Histone acetyltransferase RTT109 (Candida albicans (strain SC5314 / ATCC MYA-2876)), …; purified Rtt109/Vps75, 4 h; inhibition, % at 34.9 µM; hit rate 0.16% among 330,000; AID 540336, 2011;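 active = inhibition of at least 50% in every replicate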
Target sequence (Q5AAJ8 whole entry, looked up): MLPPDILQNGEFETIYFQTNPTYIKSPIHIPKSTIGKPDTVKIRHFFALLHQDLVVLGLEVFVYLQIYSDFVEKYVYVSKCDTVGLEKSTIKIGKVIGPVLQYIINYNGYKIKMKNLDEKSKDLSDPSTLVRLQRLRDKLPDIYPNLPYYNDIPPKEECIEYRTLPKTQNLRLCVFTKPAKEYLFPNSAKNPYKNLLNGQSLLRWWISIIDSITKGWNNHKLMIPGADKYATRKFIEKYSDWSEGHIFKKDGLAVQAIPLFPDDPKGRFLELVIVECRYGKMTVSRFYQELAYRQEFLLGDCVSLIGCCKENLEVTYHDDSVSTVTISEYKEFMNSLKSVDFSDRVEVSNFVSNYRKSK
TPT1 inh: Candida albicans TPT1 enzyme inhibitors, primary screen, biochemical, fluorescence polarization | tRNA 2'-phosphotransferase TPT1 (Candida albicans SC5314) | recombinant caTPT1, FP RNA substrate dephosphorylation | inhibition, % at 5 µM | hit rate 0.81% among 300,000 | AID 1962, 2009;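 active = inhibition above the mean of all tested compounds plus 3 SD, set per screening campaign, cut at about 24% in these data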;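 note: plate controls were DMSO alone for no effect and ferristatin control at 100 nM for full effect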
SKKanGAS inh: S. pyogenes SKKanGAS growth inhibitors in kanamycin, primary screen, streptokinase expression inhibitor project, SKKanGAS strain, BacTiter-Glo luminescence; 6 h; inhibition, % at 7.5 µM; hit rate 1.3% among 300,000; AID 1662, 2009;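 active = mean replicate score, as percent of positive control median, at least 50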;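 note: strain carries kanamycin resistance gene driven by streptokinase promoter and grows in 40 µg/ml kanamycin; loss of luminescence reflects streptokinase promoter inhibition or plain growth inhibition; 0% = median of DMSO wells and 100% = positive control at its reference dose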
PHOSPHO1 inh: PubChem AID 1565; Phosphoethanolamine/phosphocholine phosphatase (Homo sapiens), Q8TCT1; recombinant PHOSPHO1, absorbance phosphatase assay; inhibition, % at 13.3 µM; hit rate 1.1% among 290,000; in the data active = inhibition above about 60%
* hit, by the source's call; u = inconclusive; x = no result given.

SMILES | WT yeast gro inh | Platelet DG rel | Rtt109 HAT inh | TPT1 inh | SKKanGAS inh | PHOSPHO1 inh
O=C(Nc1cccc(O)c1)C(=O)Nc1ccccn1 | 24 | 71* | 2 | -2 | 18 | -12
CC(C)(O)c1ccccc1CC[C@@H](SCC1(CC(=O)O)CC1)c1cccc(/C=C/c2ccc3ccc(Cl)cc3n2)c1 | x | 0 | 0 | 0 | 105* | x
O=C1Cc2ccccc2Sc2c(OCCN3CCCCC3)cccc21 | 27 | 35 | 55* | 1 | -8 | -12
CCc1cccc(NC(=S)N2CCC(c3ccccc3)C2)c1 (centres undefined) | 76* | -5 | 4 | -1 | 9 | -1
CCOC(=O)c1ccc(NC(=S)N2CCCC(C)C2)cc1 (centres undefined) | 12 | 10 | 0 | -1 | -6 | -18
CCn1c(SCC(=O)Nc2ccc3c(c2)OCCO3)nnc1C1CC1 | x | -3 | -8 | 0 | -5 | 20
O=C(Cn1nnnc1CN1CCOCC1)N1CCC(c2cccc(Cl)c2)C1 (centres undefined) | x | 11 | -3 | -2 | -3 | 53
Cc1ccc(C(=O)ONc2ccc(N=NC(=O)c3ccccc3O)cc2)cc1 | 38 | 1 | 1 | -4 | 11 | 69*
CCOc1ccc(C(=O)NC(=S)N(Cc2ccccc2)Cc2ccccc2)cc1 | 12 | -1 | -2 | 2 | 98* | 9
Cn1cccc1/C=N/NC(=O)c1cc2ccccc2cc1O | x | 25 | 14 | 0 | 20 | 12
CCOC(=O)c1sc(NC(=O)/C=C/c2cnn(C)c2C)c(C(=O)OC(C)C)c1C | 59* | 5 | 3 | -2 | 1 | 3
O=C1Nc2cc(C(=O)N3CCN(c4ccccn4)CC3)ccc2S/C1=C\c1ccccc1 | x | 3 | -7 | 3 | 53* | -16
OCCCCCN=c1cc(-c2ccccc2)oc2ccc(Cl)cc12 | 3 | -5 | 7 | 5 | -8 | 42
CC(=O)NC(Cc1ccccc1)C(=O)Oc1ccc2ccccc2c1 (centres undefined) | x | x | 10 | x | x | x
CCOc1ccccc1C1C(C#N)=C(N)N(N(C)C)C2=C1C(=O)CCC2 (centres undefined) | x | 2 | -3 | 0 | -12 | 32
Cc1ccc(-c2nn(-c3ccccc3)cc2/C=N/NC(=O)CSc2nnc(C)n2-c2ccccc2)cc1 | 10 | 3 | 4 | 0 | 54* | 9
CC(C)=CCc1c(O)ccc(C(=O)Cc2ccccc2)c1O | 81* | -22 | -9 | 2 | 23 | -3
CNC(=O)c1c(NC(=O)c2ccc(N3C(=O)CCC3=O)cc2)sc2c1CCC(C)C2 (centres undefined) | x | 0 | -6 | -2 | 61* | 15
O=C(Cc1cccs1)NNC(=O)C12CC3CC(CC(C3)C1)C2 | -9 | 3 | -6 | 2 | 8 | 61*
O=c1cc(N2CCN(Cc3ccccc3)CC2)[nH]c(=O)n1Cc1ccc(F)cc1 | 5 | 1 | -3 | -3 | 4 | 3
COc1nc(N)nc2nc[nH]c12 | x | -3 | -6 | -2 | -1 | 20
Cc1ccc(S(=O)(=O)Nc2ccc3oc(=O)sc3c2)c(C)c1 | 61* | 3 | u | -4 | -2 | 24
Cc1cc(C)n(CC(=O)NC2C(=O)N3C(C(=O)O)=C(CSc4nnc(C)s4)CSC23)n1 (centres undefined) | -5 | 2 | 2 | -2 | x | -23
O=C1C(Cl)=C(N2CCCCCC2)C(=O)N1c1ccccc1Cl | x | 0 | -3 | 1 | 7 | 9
CCN(CC)c1ccc(NC(=O)c2ccccc2F)cc1 | -14 | 2 | 7 | -3 | 0 | 62*
COc1ccc(/C=C2\SC(=S)N(CCCC(=O)NNC(=O)c3ccccc3O)C2=O)cc1 | -7 | -5 | 2 | -1 | 29 | 32
CCOC(=O)/C(=C/c1ccc(N2CCC(c3ccccc3)=N2)cc1)C(C)=O | 78* | -4 | 11 | x | -13 | -15
O=C(NNC(=S)Nc1ccccc1)c1ccc(O)cc1 | x | 4 | -4 | 5 | -5 | -148
COc1cccc(NC(=S)N(CCc2ccc(OC)c(OC)c2)Cc2ccccn2)c1 | -8 | 5 | 1 | 1 | 0 | 32
